In PubChem BioAssay:
For part of these data: Results with a measured potency or affinity are listed apart. Active and inactive are the calls of the source. Unless noted, the rule behind the calls is not given here.

Key:
[1] = antimalarial activity against Dd2 strain (AID 2302;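 active = growth inhibition above 50% at the single 2 µM test dose, taken to imply half-maximal potency below 2 µM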;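 note: 0% = DMSO untreated growth and 100% = chloroquine plus artemisinin killed control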); conditions: P. falciparum Dd2 in RBCs, LDH growth readout, 72 h; at 2 µM; stronger effect = higher value
[2] = human hepatoma cell viability loss – ATP luminescence, cytotoxicity control for P. falciparum antimalarial project, primary screen (AID 2303;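 active = inhibition above 50%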;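 note: 0% = DMSO wells and 100% = digitonin-killed cells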); conditions: HepG2 viability, 24-48 h, at 10 µM, stronger effect = higher value
[3] = biological target: L-lactate dehydrogenase (Plasmodium falciparum (isolate CDC / Honduras)) (UniProt Q27743); experiment: PfLDH activity inhibition – cell lysate, 3D7 strain, counter-screen for P. falciparum growth inhibition project (AID 2304);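 note: 0% = vehicle and 100% = reference inhibitor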; conditions: P. falciparum 3D7 crude extract, LDH APAD/NBT absorbance; at 2 µM; stronger effect = higher value
[4] = inhibition of 3D7 malaria parasite growth – strain 3D7 (AID 2306);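 note: 0% = DMSO wells and 100% = chloroquine plus artemisinin control wells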; conditions: P. falciparum 3D7 erythrocytic growth, LDH absorbance, 72 h; at 2 µM; stronger effect = higher value
[5] = biological target: Calcium-dependent protein kinase 1 (Plasmodium falciparum (isolate 3D7)) (UniProt P62344); experiment: PfCDPK1 kinase inhibitors, biochemical, TCAMS library (AID 1159585; cut-off not given, nearly all actives have IC50 up to about 0.98 µM;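 note: inhibitors leave more ATP so luminescence rises with inhibition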); conditions: recombinant PfCDPK1, Kinase-Glo ATP depletion luminescence
[6] = biological target: Plasmodium falciparum protein kinase 6 (PK6, PF3D7_1337100) (UniProt Q8IDW1); experiment: PfPK6 kinase inhibitors, biochemical, TCAMS library (AID 1159586); conditions: recombinant PfPK6, Kinase-Glo ATP depletion luminescence
[7] = biological target: Protein kinase 7 (PK7), Plasmodium falciparum 3D7 (PF3D7_0213400) (UniProt Q7YTF7); experiment: inhibition of Plasmodium PK7 catalytic activity – biochemical, TCAMS antimalarial set, Kinase-Glo luminescence (AID 1159587); conditions: recombinant PfPK7, Kinase-Glo ATP depletion luminescence
[8] = biological target: Calcium-dependent protein kinase 4 (Plasmodium falciparum (isolate 3D7)) (UniProt Q8IBS5); experiment: PfCDPK4 kinase inhibitors, biochemical, TCAMS library (AID 1159588; cut-off not given, nearly all actives have IC50 up to about 0.91 µM); conditions: recombinant PfCDPK4, Kinase-Glo ATP depletion luminescence
Chain of Calcium-dependent protein kinase 4 (Plasmodium falciparum (isolate 3D7)) (Q8IBS5 whole entry, looked up): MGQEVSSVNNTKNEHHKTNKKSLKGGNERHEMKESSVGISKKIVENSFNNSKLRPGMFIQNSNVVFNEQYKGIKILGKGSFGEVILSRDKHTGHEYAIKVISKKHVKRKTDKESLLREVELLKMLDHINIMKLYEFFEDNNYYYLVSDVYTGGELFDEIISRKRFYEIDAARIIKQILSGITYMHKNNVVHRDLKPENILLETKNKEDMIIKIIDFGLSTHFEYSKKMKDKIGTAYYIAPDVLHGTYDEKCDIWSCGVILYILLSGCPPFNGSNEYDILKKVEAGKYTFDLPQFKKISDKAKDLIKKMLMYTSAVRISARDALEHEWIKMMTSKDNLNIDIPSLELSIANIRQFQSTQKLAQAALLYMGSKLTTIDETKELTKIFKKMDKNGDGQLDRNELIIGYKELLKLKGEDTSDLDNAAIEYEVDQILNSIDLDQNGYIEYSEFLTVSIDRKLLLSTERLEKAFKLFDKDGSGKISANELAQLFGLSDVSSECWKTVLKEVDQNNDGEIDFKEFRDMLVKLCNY

Chain of Plasmodium falciparum protein kinase 6 (PK6, PF3D7_1337100) (Q8IDW1 1-305): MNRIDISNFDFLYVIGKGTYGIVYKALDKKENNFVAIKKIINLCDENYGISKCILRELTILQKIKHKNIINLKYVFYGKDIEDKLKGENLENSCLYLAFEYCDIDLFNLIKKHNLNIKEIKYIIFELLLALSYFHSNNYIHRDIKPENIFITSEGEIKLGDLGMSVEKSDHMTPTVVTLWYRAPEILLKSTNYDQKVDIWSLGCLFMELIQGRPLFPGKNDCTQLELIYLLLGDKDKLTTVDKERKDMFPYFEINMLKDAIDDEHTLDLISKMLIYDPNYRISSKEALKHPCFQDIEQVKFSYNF
Chain of L-lactate dehydrogenase (Plasmodium falciparum (isolate CDC / Honduras)) (Q27743 whole entry, looked up): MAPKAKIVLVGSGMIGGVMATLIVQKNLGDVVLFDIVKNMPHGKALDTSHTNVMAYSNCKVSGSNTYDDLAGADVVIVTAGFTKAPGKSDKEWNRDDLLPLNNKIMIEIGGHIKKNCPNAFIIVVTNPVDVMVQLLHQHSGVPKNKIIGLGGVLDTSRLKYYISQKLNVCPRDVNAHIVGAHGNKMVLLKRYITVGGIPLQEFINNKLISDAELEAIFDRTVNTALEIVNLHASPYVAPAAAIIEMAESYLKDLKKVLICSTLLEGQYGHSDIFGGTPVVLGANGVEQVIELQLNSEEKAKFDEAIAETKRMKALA
Chain of Protein kinase 7 (PK7), Plasmodium falciparum 3D7 (PF3D7_0213400) (Q7YTF7 1-343): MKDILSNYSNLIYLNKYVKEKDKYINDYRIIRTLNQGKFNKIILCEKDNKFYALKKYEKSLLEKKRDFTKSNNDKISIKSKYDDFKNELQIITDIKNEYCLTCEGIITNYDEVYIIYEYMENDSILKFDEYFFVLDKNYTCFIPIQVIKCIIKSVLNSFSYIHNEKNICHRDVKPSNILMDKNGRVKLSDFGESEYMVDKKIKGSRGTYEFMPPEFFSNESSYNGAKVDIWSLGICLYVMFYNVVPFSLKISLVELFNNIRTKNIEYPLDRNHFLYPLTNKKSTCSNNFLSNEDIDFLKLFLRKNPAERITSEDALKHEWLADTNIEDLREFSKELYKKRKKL
Chain of Calcium-dependent protein kinase 1 (Plasmodium falciparum (isolate 3D7)) (P62344 whole entry, looked up): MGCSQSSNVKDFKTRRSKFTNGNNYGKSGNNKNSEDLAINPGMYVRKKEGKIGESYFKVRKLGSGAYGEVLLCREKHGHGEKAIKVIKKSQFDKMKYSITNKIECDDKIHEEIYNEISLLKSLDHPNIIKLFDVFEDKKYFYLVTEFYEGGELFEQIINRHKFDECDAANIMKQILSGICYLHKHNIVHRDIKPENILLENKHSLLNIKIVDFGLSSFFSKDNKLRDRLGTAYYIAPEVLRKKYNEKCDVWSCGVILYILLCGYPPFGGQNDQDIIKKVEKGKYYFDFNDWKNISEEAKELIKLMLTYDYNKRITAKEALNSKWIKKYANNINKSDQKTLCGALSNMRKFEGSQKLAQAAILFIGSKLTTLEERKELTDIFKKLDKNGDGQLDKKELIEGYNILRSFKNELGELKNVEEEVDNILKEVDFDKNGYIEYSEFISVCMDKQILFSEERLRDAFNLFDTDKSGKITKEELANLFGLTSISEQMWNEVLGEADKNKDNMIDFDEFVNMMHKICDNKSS

COc1ccc2c(NN=Cc3ccccc3)cc(C)nc2c1
active: growth inhibition [4] 100%
inactive: growth inhibition [1] 49% | inhibition [2] -2% | inhibition [3] -2% | outcome [5] | outcome [6] | outcome [7] | outcome [8]

COc1ccc(N2C(N)=NC(N)=NC2(C)C)cc1
inactive: growth inhibition [1] 29% | inhibition [2] 0% | inhibition [3] 4% | outcome [5] | outcome [6] | outcome [7] | outcome [8]
active: growth inhibition [4] 94%

CC(Cc1ccc(OCCN2CCN(c3cccc(Cl)c3)CC2)cc1)NCC(O)c1cccc(Cl)c1 (centres undefined)
active: growth inhibition [1] 91% | growth inhibition [4] 93%
inactive: inhibition [2] 48% | inhibition [3] 3% | outcome [5] | outcome [6] | outcome [7] | outcome [8]
